Compound activity (PubChem BioAssay)
NPC1 prom act – qHTS Assay for NPC1 Promoter Activators | Huh7 NPC1 promoter luciferase reporter, 24 h | Potency, µM (titrated, usually from 9.22 µM), usual class: activators | hit rate 2.4% among 320,000; also: nearly all actives have a fitted effect of over 60% in size
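Compounds in DMSO were transferred onto Huh7 NPC1-luciferase reporter cells pre-incubated 2 h; after 24 h at 37 °C, Amplite reagent was dispensed and luminescence recorded 10 min later.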
Rab9 prom act – qHTS Assay for Rab9 Promoter Activators; Huh7 Rab9 promoter-luciferase reporter, luminescence, 24 h; Potency, µM (series often up to 9.22 µM), actives largely listed as activators; hit rate 2.8% among 320,000; also: nearly all actives have a fitted effect of over 60% in size
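Huh7 cells stably carrying a Rab9 promoter-luciferase reporter, 1500 cells per well in OP-MEM I with 10% FBS, treated with compound 24 hours at 37C. Luciferase activity read by luminescence after 10 minutes with Amplite reagent.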
ELG1 genotoxic – qHTS screen for small molecules that induce genotoxicity in human embryonic kidney (HEK293T) cells expressing luciferase-tagged ELG1. hit rate 1.3% among 330,000. HEK293T ELG1-luciferase reporter, luminescence, 16 h. Potency, µM (titrated, usually from 46 µM), actives largely listed as activators; also: nearly all actives have a fitted effect of over 60% in size
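After overnight (16 hr) compound treatment at 37 °C, ELG1-luciferase HEK293T cells were lysed with ONE-Glo; luminescence quantified 30 min later at room temperature.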
Luc counter – Counterscreen for Luciferase (Kinase-Glo TM) Inhibition | Kinase-Glo luciferase, ATP luminescence, 8 min | Potency, µM (doses to about 38.3 µM), hits mostly inhibitors | hit rate 0.28% among 200,000 | AID 1379, 2008; also: nearly all actives have a fitted effect of over 60% in size
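Light output from Kinase-Glo luciferase with luciferin and 10 uM ATP in 50 mM imidazole pH 7.2, KCl, MgCl2, Tween 20, BSA; compound pin-delivered, 8-min ambient incubation, then luminescence read.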
SMN2 splice enh – qHTS Assay for Enhancers of SMN2 Splice Variant Expression. AID 1458, 2008. Potency, µM (top dose mostly 46.1 µM), usual class: activators. HEK293 SMN2-luciferase splicing reporter, luminescence, 30-36 h. hit rate 2.8% among 210,000; also: nearly all actives have a fitted effect of over 55% in size
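qHTS luciferase splicing reporter: luminescence rises when SMN2 exon 7 is included in transfected HEK293 cells. Compound exposure lasted 30-36 h at 37C, with 4.5 mM final sodium butyrate as control, followed by a ONE-Glo read.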
FLuc counter – qHTS profiling assay for firefly luciferase inhibitor/activator using purifed enzyme and Km concentrations of substrates (counterscreen for miR-21 project); Luciferin 4-monooxygenase (Photinus pyralis), P08659; purified FLuc, Km substrates, luminescence inhibition; Potency, µM (top dose mostly 57.5 µM), most hits filed as inhibitors; hit rate 6.9% among 360,000; also: nearly all actives have a fitted effect of over 55% in size
Target sequence (P08659 whole entry, looked up): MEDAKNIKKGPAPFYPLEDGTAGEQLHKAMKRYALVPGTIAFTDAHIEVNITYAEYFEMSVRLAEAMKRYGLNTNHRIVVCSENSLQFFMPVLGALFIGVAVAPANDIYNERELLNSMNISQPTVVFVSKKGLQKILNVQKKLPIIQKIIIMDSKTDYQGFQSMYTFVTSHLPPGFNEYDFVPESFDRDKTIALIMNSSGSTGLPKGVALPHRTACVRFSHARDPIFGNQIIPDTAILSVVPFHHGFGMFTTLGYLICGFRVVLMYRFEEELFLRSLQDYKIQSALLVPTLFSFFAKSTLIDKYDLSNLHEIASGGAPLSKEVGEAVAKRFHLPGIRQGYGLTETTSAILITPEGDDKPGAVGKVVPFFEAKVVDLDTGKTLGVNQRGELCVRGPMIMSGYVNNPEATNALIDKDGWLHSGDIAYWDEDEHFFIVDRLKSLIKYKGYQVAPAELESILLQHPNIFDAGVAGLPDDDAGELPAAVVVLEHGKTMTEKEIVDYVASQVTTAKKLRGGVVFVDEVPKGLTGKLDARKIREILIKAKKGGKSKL
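Purified P. pyralis luciferase, 10 nM final, with Km-level 10 uM D-luciferin and 10 uM ATP in 50 mM Tris acetate pH 7.5, 10 mM Mg acetate, 0.01% Tween-20, 0.05% BSA; 6-point qHTS titration about 60 µM downward; luminescence read.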
Each line names hits and unclear results; the compound was inactive in the other large screens. In the library only some 7.5% were active in any assay of this set; here they are far more common. Calls follow the shape of the dose curve; as a rule, active = well fitted curve in the direction sought with a large enough effect; inconclusive = small, poorly fitted or top-dose-only effect, or another doubt; inactive = no such curve, though single readings can be large; an effect the other way counts as inactive or inconclusive.

Cn1c(-c2ccc3c(c2)OCO3)cnc1NCc1ccccc1Cl	Rab9 prom act inconclusive, SMN2 splice enh inconclusive, FLuc counter 12µM
COC(=O)c1ccc(N/C=C/C(=O)c2ccc(OC)c(OC)c2)cc1	ELG1 genotoxic inconclusive
Cc1ccc(Cn2cnc3c(oc4ccccc43)c2=O)cc1	none (no result: NPC1 prom act, Rab9 prom act, ELG1 genotoxic, Luc counter, SMN2 splice enh)
O=C1C(C=NCCN2CCOCC2)=C(O)c2ccccc21	ELG1 genotoxic inconclusive, SMN2 splice enh inconclusive, FLuc counter 6µM
COc1cc(NC(=O)CSc2nnc(C)n3c2cc2oc(C)cc23)cc(OC)c1	none (no result: NPC1 prom act, Rab9 prom act, ELG1 genotoxic, Luc counter, SMN2 splice enh)
Nc1ccc(CSc2ccc(Cl)cc2)cc1	NPC1 prom act inconclusive, Rab9 prom act inconclusive, ELG1 genotoxic inconclusive, FLuc counter 27µM
O=C1c2ccccc2NC2(CCCCC2)N1c1ccc(O)cc1	ELG1 genotoxic inconclusive, SMN2 splice enh 8.9µM, FLuc counter inconclusive
O=C(CSCc1ccc(Cl)cc1)c1ccco1	FLuc counter 15.1µM
CCOC(=O)COc1ccccc1/C=C1/NC(=O)NC1=O	none
O=C(Nc1cccc(C(F)(F)F)c1)C1CCCN(c2ncccn2)C1 (configuration not stated)	none
COc1ccc(/C=N/NC(=O)c2nnn(-c3nonc3N)c2-c2cccs2)cc1OC	FLuc counter 19µM (no result: Luc counter, SMN2 splice enh)
O=C1N/C(=C/c2ccc(N3CCCC3)cc2)C(=O)N1c1ccccc1	FLuc counter inconclusive
C=CCn1c(C)cc(C(=O)Cn2nc(C(=O)O)c3ccccc3c2=O)c1C	NPC1 prom act inconclusive, Rab9 prom act inconclusive, ELG1 genotoxic inconclusive, SMN2 splice enh 11µM, FLuc counter 0.48µM
Cc1ccc(-c2nn(-c3ccccc3)cc2C(N)=O)o1	FLuc counter inconclusive
CC(C)Cc1csc(NC(=O)C(C)C)c1C(=O)O	none (no result: Luc counter, SMN2 splice enh)
COc1ccc(C(=O)O/N=C(\N)c2ccccn2)c(OC)c1	NPC1 prom act 0.501µM, Rab9 prom act 0.501µM, ELG1 genotoxic 1.46µM, FLuc counter 2.69µM (no result: Luc counter, SMN2 splice enh)
Cc1ccc(/C=C/C(=O)Nc2nc3ccccc3[nH]2)cc1	NPC1 prom act 3.2µM, Rab9 prom act 1.8µM, ELG1 genotoxic 10µM, SMN2 splice enh 10µM, FLuc counter inconclusive
C=CCOC(=O)c1sc(NC(=O)c2ccco2)nc1C	NPC1 prom act inconclusive, Rab9 prom act inconclusive, ELG1 genotoxic 20.6µM, SMN2 splice enh inconclusive, FLuc counter 9.53µM
Cc1cc2c(cc1S(=O)(=O)CCC(=O)N1CCC(C)CC1)OCC(=O)N2	none (no result: NPC1 prom act, Rab9 prom act, ELG1 genotoxic, Luc counter, SMN2 splice enh)
C[C@H](CO)N1C[C@H](C)[C@@H](CN(C)S(=O)(=O)c2ccccc2)Oc2c(NC(=O)NC3CCCCC3)cccc2C1=O	none (no result: NPC1 prom act, Rab9 prom act, Luc counter, SMN2 splice enh, FLuc counter)
CCc1ccc(C(=O)COC(=O)c2ccc(Cl)nc2)cc1	Rab9 prom act inconclusive, FLuc counter 9.5µM
CC(=O)Nc1nc(C)c(-c2csc(Nc3ccccn3)n2)s1	NPC1 prom act 3.5µM, Rab9 prom act 1.6µM, SMN2 splice enh 13µM, FLuc counter 11µM
C/C(=N\NC(=O)c1cccc(N/N=C(\C)c2ccncc2)c1)c1ccncc1	FLuc counter inconclusive
COc1ccc(-n2c(=O)c3ccc(C(=O)NCc4ccc(C)cc4)cc3n(Cc3cccc(Cl)c3)c2=O)cc1	none (no result: NPC1 prom act, Rab9 prom act, ELG1 genotoxic, Luc counter)
Cn1ncc2c(O/N=C(\N)c3ccc(C(C)(C)C)cc3)ncnc21	FLuc counter 15µM (no result: Luc counter, SMN2 splice enh)
COc1cc(/C=N/Nc2nc3ccccc3[nH]2)ccc1O	ELG1 genotoxic inconclusive, FLuc counter 4.8µM
Cc1ccc2c(c1)c1ncnc(N3CCOCC3)c1n2C	FLuc counter 15.1µM
CCCSc1ncc(Cl)c(C(=O)Nc2ccc(S(=O)(=O)N3CCCC(C)C3)cc2)n1 (configuration not stated)	none (no result: NPC1 prom act, Rab9 prom act, ELG1 genotoxic, Luc counter)
Cc1cc(C(=O)COC(=O)c2ccc(O)cc2)c(C)n1Cc1ccco1	NPC1 prom act 3.5µM, Rab9 prom act 2.5µM, ELG1 genotoxic inconclusive, SMN2 splice enh 22µM, FLuc counter 3.4µM
CC1CCCC2(C1)NC(=S)N(c1ccccc1)N2 (configuration not stated)	none
CCOC(=O)c1sc(NC(=O)c2ccc(CC)s2)nc1C	ELG1 genotoxic 2.59µM, SMN2 splice enh 2µM, FLuc counter inconclusive
CCOC(=O)C1=C(N)Oc2ccc(Br)cc2C1C(C#N)C(=O)OCC (configuration not stated)	none (no result: NPC1 prom act, Rab9 prom act, ELG1 genotoxic, Luc counter, FLuc counter)
CC(=O)N(CN1C(=O)c2ccccc2C1=O)c1cccc(C)c1	none
O=C(Nc1ccc2c(c1)OCO2)c1cc(-c2ccccc2Cl)on1	NPC1 prom act 2.5µM, Rab9 prom act 1.6µM, ELG1 genotoxic 9.2µM, FLuc counter 5.4µM (no result: Luc counter, SMN2 splice enh)
O=C(Nc1ccc(-c2ccc(N3CCCCC3)nn2)cc1)c1ccco1	NPC1 prom act inconclusive, Rab9 prom act 2.82µM, ELG1 genotoxic inconclusive, FLuc counter 4.78µM (no result: Luc counter, SMN2 splice enh)
Cc1ccccc1OC(=O)c1cc(-c2ccc3c(c2)OCCO3)on1	FLuc counter 0.6µM (no result: NPC1 prom act, Rab9 prom act, ELG1 genotoxic, Luc counter, SMN2 splice enh)
COc1cc(-c2nnn(Cc3ccccc3C)n2)cc(OC)c1OC	none (no result: Luc counter, SMN2 splice enh)
O=C(N/N=C/c1ccccc1Cl)c1cccc(F)c1	NPC1 prom act 2.5µM, Rab9 prom act 2µM, ELG1 genotoxic inconclusive, SMN2 splice enh 22µM, FLuc counter 4.8µM
COc1cc(/C=N/Nc2nc3ccccc3s2)cc([N+](=O)[O-])c1O	NPC1 prom act inconclusive, FLuc counter 10.7µM (no result: Luc counter, SMN2 splice enh)
COc1ccc2c(Cl)c(C(=O)NC3CCS(=O)(=O)C3)sc2c1 (configuration not stated)	NPC1 prom act inconclusive
CCC(N=c1cc(-c2ccc(OC)cc2)oc2ccc(C)cc12)C(=O)O (configuration not stated)	NPC1 prom act inconclusive, ELG1 genotoxic inconclusive, SMN2 splice enh inconclusive, FLuc counter 3µM
